± gives the standard deviation of the averaged measurements. The full ranking holds about 4,100 sequences; the median of “relative kcat/Km (krel) vs genomic leader AAAGAU” is about 1.7, and the highest 2% start at about 6.5. The sample as a whole holds a higher share of the highest values than the screen did.
Target: T1, E. coli RNase P holoenzyme (M1 P RNA + rnpA protein) (UniProt P0A7Y8)
T1 sequence: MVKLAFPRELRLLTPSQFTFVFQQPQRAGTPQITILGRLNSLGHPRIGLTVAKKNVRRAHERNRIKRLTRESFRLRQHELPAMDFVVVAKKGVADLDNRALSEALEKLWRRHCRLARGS
Assay: relative kcat/Km (krel) vs genomic leader AAAGAU (relative (reference leader = 1)); higher = faster RNase P cleavage
Description: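 HTS-Kin: a pool of ptRNA-Met (21C construct) with all 4096 combinations of 5' leader nucleotides N(-6) to N(-1) was processed in vitro by E. coli RNase P (P RNA + rnpA/C5 protein) under multiple-turnover conditions at 37 C, pH 8, 17.5 mM MgCl2. Residual substrate was Illumina-sequenced at several fractions reacted, and relative kcat/Km (krel) was computed by internal competition kinetics, calibrated to the genomic leader (AAAGAU = 1). The listed hexamer is the varied N(-6)..N(-1) leader (DNA letters), and it sits between a fixed 5' stem-loop flank (GCAUGCACGAAAGUGCGUGCUAUGAA) and the mature tRNA-Met starting GGCUACGUAGCUCAGUUGG. Two technical replicates are averaged.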

[1] = fraction of substrate reacted: ~13-16% (15.68% repeat 1, 13.17% repeat 2)
[2] = fraction of substrate reacted: ~26-29% (28.66% repeat 1, 26.4% repeat 2)
[3] = fraction of substrate reacted: ~9-10% (9.79% repeat 1, 9.1% repeat 2)

Sequence | relative kcat/Km [1] | relative kcat/Km [2] | relative kcat/Km [3]
GACCGA | 4.27 ± 2.1 | 6.73 ± 2.8 | 3.3 ± 0.89
ACCCCC | 1.22 ± 0.62 | 3.15 ± 1.3 | 2.28 ± 0.72
TCGTAT | 4.78 ± 0.97 | 7.28 ± 3.4 | 4.13 ± 0.92
GCCGAA | 4.16 ± 0.78 | 6.35 ± 2.4 | 3.56 ± 1.2
TACAGT | – | 2.94 ± 2.7 | –
CACTTC | 3.69 ± 0.85 | 5.44 ± 2.2 | 2.93 ± 0.5
TCCGGA | 1.33 ± 0.95 | 1.83 ± 1.3 | 1.02 ± 0.16
ATCGCC | 5.34 ± 2 | 7.69 ± 3 | 4.35 ± 0.56
TCCGCA | 5.02 ± 0.26 | 6.95 ± 2.4 | 4.56 ± 2.3
TCTCGA | 3.16 ± 0.42 | 4.89 ± 2 | 3.05 ± 0.36
TTCATC | 5.94 ± 0.79 | 8.86 ± 3.8 | 4.42 ± 1.8
TTTTGA | 4.56 ± 1.3 | 6.55 ± 2.4 | 3.16 ± 0.88
ATATAC | 3.99 ± 0.01 | 6.02 ± 2.1 | 3.5 ± 2.1
CGCTAA | 3.99 ± 1.2 | 5.96 ± 2.3 | 3.07 ± 0.43
GATTAA | 3.86 ± 0.81 | 5.57 ± 2.6 | 3.21 ± 0.97
GACGAT | 2.06 ± 1.5 | 2.68 ± 1.1 | 1.52 ± 0.65
GCCCGG | – | 0.437 ± 0.31 | 0.406 ± 0.099
TGTATC | 2.43 ± 0.36 | 4 ± 1.6 | 1.92 ± 0.29
GCCCAC | 4.04 ± 1.6 | 5.93 ± 2.8 | 3.04 ± 0.041
GACCAC | 3.51 ± 0.65 | 5.22 ± 1.2 | 2.53 ± 1.4
CTCCGG | 0.916 ± 0.46 | 1.27 ± 0.5 | 1.38 ± 0.85
GTTAAG | 1.6 ± 0.16 | 2.65 ± 0.77 | –
TCAGCT | 0.491 ± 0.47 | 1.24 ± 0.075 | 1.54 ± 0.23
GGTTGG | – | 1.05 ± 0.77 | –
CTCAAT | 5.46 ± 1.7 | 7.66 ± 3.5 | 4.23 ± 0.85

Sequence | relative kcat/Km [1] | relative kcat/Km [2] | relative kcat/Km [3]
CACTAG | 3.2 ± 0.63 | 5.04 ± 0.72 | 2.94 ± 2.4
TCAAAA | 1.64 ± 0.34 | 2.89 ± 1.2 | 2.12 ± 1.1
TACCAC | 4.03 ± 1.6 | 6.63 ± 2.9 | 3.48 ± 1.4
TTCCGT | 2.19 ± 1.9 | 2.5 ± 1.8 | –
CTCTAA | 6.21 ± 1.1 | 8.82 ± 3.7 | 4.48 ± 1.2
ACAGTT | 1.27 ± 0.62 | 1.3 ± 0.82 | 1.6 ± 1.2
CTTCTT | 3.05 ± 0.55 | 3.45 ± 0.96 | 2.75 ± 1.4
TACTAC | 6.73 ± 1.9 | 9.59 ± 4 | 5.21 ± 2
ATTCCT | 2.19 ± 0.27 | 2.93 ± 1.1 | 1.97 ± 0.65
TTCTGC | 5.95 ± 2.2 | 8.28 ± 3.5 | 4.12 ± 0.25
CACTGA | 3.71 ± 0.65 | 5.8 ± 1.7 | 2.94 ± 1.2
GACATC | 3.95 ± 1.1 | 5.9 ± 2.2 | 3.66 ± 0.77
ATCCCA | 2.52 ± 0.24 | 3.52 ± 0.92 | 2.69 ± 1.7
GACGAC | 5.87 ± 1.6 | 7.89 ± 2.8 | 3.35 ± 0.49
GTCAAA | 5.99 ± 1.9 | 8.75 ± 3.3 | 4.62 ± 1.6
GGATGG | – | 0.8644 ± 0.0076 | –
TTCCGG | 0.738 ± 0.38 | 1.68 ± 0.19 | 1.74 ± 1.5
GAACAG | 0.667 ± 0.64 | 1.66 ± 0.19 | –
GGAGAG | – | 1.19 ± 0.14 | –
TACCAT | 5.08 ± 1.6 | 7.73 ± 3.6 | 3.78 ± 1.5
ATGTCT | 2.3 ± 0.33 | 2.43 ± 1 | 1.82 ± 0.38
CAAAGC | 1.12 ± 1.1 | 1.94 ± 1.2 | 1.07 ± 0.26
ATTACC | 1.65 ± 0.26 | 2.21 ± 0.71 | 1.64 ± 0.48
TTCAAG | 3.38 ± 0.47 | 5.77 ± 2 | 2.98 ± 2.4

Reference: the supplement of paper PMC9433436
